Assay results reported in PubChem BioAssay AID1159580 (chemical genetic matrix, 2015).
The whole screen tested about 5,500 compounds, of which about 2,000 (36%) were called active. Another 18% or so got no clear call; they are omitted. Cut-off read from the data, not from the text of the source: active = normalized growth mostly below about 0.91 (no sharp cut-off); inconclusive = no clear call, values can overlap the other calls; inactive = mostly above about 0.92. The list shows a part of the results.

Assay: chemical genetic growth profiling, strain panel (AID 1159580);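 note: tested at 20 µM; growth read once vehicle control cultures reached saturation at 30 °C; 1 = growth at the plate median or of vehicle wells; lower values mean less growth of the strain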
Conditions: growth OD

Measured: normalized growth

NCC1CCC(C(=O)O)CC1 (stereo not drawn)
inactive: S. cerevisiae deletion strains, locus YKL009W, strain mrt4, stronger effect = lower value 0.97 | S. cerevisiae deletion strains, locus YKL068W, stronger effect = lower value 0.984 | S. cerevisiae deletion strains, locus YKL085W, strain MDH1 (second series), stronger effect = lower value 0.985 | S. cerevisiae deletion strains, locus YKL085W, strain MDH1, stronger effect = lower value 0.985 | S. cerevisiae deletion strains, locus YKL160W, strain elf1, stronger effect = lower value 0.997 | S. cerevisiae deletion strains, locus YKL190W, strain CNB1, stronger effect = lower value 0.995 | S. cerevisiae deletion strains, locus YKR001C, strain vps1, stronger effect = lower value 1.01 | S. cerevisiae deletion strains, locus YKR026C, strain gcn3, stronger effect = lower value 0.993 | S. cerevisiae deletion strains, locus YKR091W, strain srl3, stronger effect = lower value 0.997 | S. cerevisiae deletion strains, locus YLL001W, strain dnm1, stronger effect = lower value 0.998 | S. cerevisiae deletion strains, locus YLL026W, stronger effect = lower value 0.996 | S. cerevisiae deletion strains, locus YLL041C, strain sdh2, stronger effect = lower value 0.996 | S. cerevisiae deletion strains, locus YLR027C, strain aat2, stronger effect = lower value 0.989 | S. cerevisiae deletion strains, locus YLR039C, strain RIC1, stronger effect = lower value 0.975 | S. cerevisiae deletion strains, locus YLR058C, strain SHM2, stronger effect = lower value 1 | S. cerevisiae deletion strains, locus YLR102C, strain apc9, stronger effect = lower value 0.989 | S. cerevisiae deletion strains, locus YLR113W, strain HOG1, stronger effect = lower value 1 | S. cerevisiae deletion strains, locus YLR221C, strain rsa3, stronger effect = lower value 0.984 | S. cerevisiae deletion strains, locus YLR258W, strain gsy2, stronger effect = lower value 0.999 | S. cerevisiae deletion strains, locus YLR262C, strain YPT6 (second series), stronger effect = lower value 0.984 | S. cerevisiae deletion strains, locus YLR262C, strain YPT6, stronger effect = lower value 0.953 | S. cerevisiae deletion strains, locus YLR268W, strain sec22, stronger effect = lower value 0.991 | S. cerevisiae deletion strains, locus YLR320W, strain mms22, stronger effect = lower value 0.992 | S. cerevisiae deletion strains, locus YLR330W, strain CHS5, stronger effect = lower value 0.991 | S. cerevisiae deletion strains, locus YLR342W, strain FKS1 (second series), stronger effect = lower value 0.986 | S. cerevisiae deletion strains, locus YLR342W, strain FKS1, stronger effect = lower value 0.998 | S. cerevisiae deletion strains, locus YLR357W, strain rsc2, stronger effect = lower value 0.996 | S. cerevisiae deletion strains, locus YLR370C, strain arc18, stronger effect = lower value 0.996 | S. cerevisiae deletion strains, locus YLR371W, strain rom2, stronger effect = lower value 1 | S. cerevisiae deletion strains, locus YLR384C, strain iki3, stronger effect = lower value 0.999 | S. cerevisiae deletion strains, locus YLR418C, strain cdc73, stronger effect = lower value 0.97 | S. cerevisiae deletion strains, locus YML016C, strain PPZ1, stronger effect = lower value 0.999 | S. cerevisiae deletion strains, locus YML032C, strain rad52, stronger effect = lower value 1.01 | S. cerevisiae deletion strains, locus YML120C, strain ndi1, stronger effect = lower value 0.974 | S. cerevisiae deletion strains, locus YML124C, strain tub3, stronger effect = lower value 0.998 | S. cerevisiae deletion strains, locus YMR058W, strain fet3, stronger effect = lower value 0.988 | S. cerevisiae deletion strains, locus YMR078C, strain ctf18, stronger effect = lower value 0.98 | S. cerevisiae deletion strains, locus YMR125W, strain sto1, stronger effect = lower value 0.999 | S. cerevisiae deletion strains, locus YMR129W, stronger effect = lower value 0.999 | S. cerevisiae deletion strains, locus YMR205C, strain PFK2, stronger effect = lower value 0.989 | S. cerevisiae deletion strains, locus YMR223W, strain ubp8, stronger effect = lower value 0.987 | S. cerevisiae deletion strains, locus YMR231W, strain pep5, stronger effect = lower value 0.999 | S. cerevisiae deletion strains, locus YMR307W, strain GAS1, stronger effect = lower value 1.01 | S. cerevisiae deletion strains, locus YNL067W, strain RPL9B, stronger effect = lower value 1.03 | S. cerevisiae deletion strains, locus YNL071W, strain lat1, stronger effect = lower value 0.989 | S. cerevisiae deletion strains, locus YNL153C, strain GIM3, stronger effect = lower value 1.06 | S. cerevisiae deletion strains, locus YNL183C, strain NPR1, stronger effect = lower value 0.946 | S. cerevisiae deletion strains, locus YNL209W, strain ssb2, stronger effect = lower value 1.02 | S. cerevisiae deletion strains, locus YNL233W, strain BNI4, stronger effect = lower value 1.03 | S. cerevisiae deletion strains, locus YNL248C, strain rpa49, stronger effect = lower value 0.988 | S. cerevisiae deletion strains, locus YNL250W, strain rad50, stronger effect = lower value 0.979 | S. cerevisiae deletion strains, locus YNL271C, strain bni1, stronger effect = lower value 0.978 | S. cerevisiae deletion strains, locus YNL298W, strain CLA4, stronger effect = lower value 0.987 | S. cerevisiae deletion strains, locus YNL307C, strain MCK1, stronger effect = lower value 0.999 | S. cerevisiae deletion strains, locus YNL322C, strain KRE1 (second series), stronger effect = lower value 0.992 | S. cerevisiae deletion strains, locus YNL322C, strain KRE1, stronger effect = lower value 0.991 | S. cerevisiae deletion strains, locus YNR049C, strain mso1, stronger effect = lower value 0.991 | S. cerevisiae deletion strains, locus YNR052C, strain pop2, stronger effect = lower value 0.985 | S. cerevisiae deletion strains, locus YOL006C, strain TOP1, stronger effect = lower value 1.1 | S. cerevisiae deletion strains, locus YOL012C, strain htz1 0.934 | S. cerevisiae deletion strains, locus YOL147C, strain pex11, stronger effect = lower value 0.99 | S. cerevisiae deletion strains, locus YOR001W, strain rrp6, stronger effect = lower value 0.998 | S. cerevisiae deletion strains, locus YOR061W, strain CKA2, stronger effect = lower value 1 | S. cerevisiae deletion strains, locus YOR069W, strain VPS5, stronger effect = lower value 0.986 | S. cerevisiae deletion strains, locus YOR070C, strain gyp1, stronger effect = lower value 0.993 | S. cerevisiae deletion strains, locus YOR080W, strain dia2, stronger effect = lower value 0.987 | S. cerevisiae deletion strains, locus YOR083W, strain WHI5, stronger effect = lower value 1 | S. cerevisiae deletion strains, locus YOR106W, strain vam3, stronger effect = lower value 1.01 | S. cerevisiae deletion strains, locus YOR136W, strain idh2, stronger effect = lower value 0.991 | S. cerevisiae deletion strains, locus YOR144C, strain elg1, stronger effect = lower value 1 | S. cerevisiae deletion strains, locus YOR184W, strain ser1, stronger effect = lower value 0.981 | S. cerevisiae deletion strains, locus YOR231W, strain MKK1, stronger effect = lower value 1.05 | S. cerevisiae deletion strains, locus YOR265W, strain rbl2, stronger effect = lower value 0.994 | S. cerevisiae deletion strains, locus YOR270C, strain vph1, stronger effect = lower value 0.987 | S. cerevisiae deletion strains, locus YOR290C, strain snf2, stronger effect = lower value 1.01 | S. cerevisiae deletion strains, locus YOR316C, strain cot1, stronger effect = lower value 0.992 | S. cerevisiae deletion strains, locus YPL051W, strain arl3, stronger effect = lower value 0.993 | S. cerevisiae deletion strains, locus YPL078C, strain atp4, stronger effect = lower value 0.993 | S. cerevisiae deletion strains, locus YPL106C, strain sse1, stronger effect = lower value 0.967 | S. cerevisiae deletion strains, locus YPL240C, strain hsp82, stronger effect = lower value 0.989 | S. cerevisiae deletion strains, locus YPL241C, strain CIN2, stronger effect = lower value 0.996 | S. cerevisiae deletion strains, locus YPL256C, strain CLN2, stronger effect = lower value 1.02 | S. cerevisiae deletion strains, locus YPR119W, strain clb2, stronger effect = lower value 0.994 | S. cerevisiae deletion strains, locus YPR141C, strain kar3, stronger effect = lower value 0.998 | S. cerevisiae deletion strains, locus YPR163C, strain tif3, stronger effect = lower value 0.992 | S. cerevisiae deletion strains, locus YPR167C, strain met16, stronger effect = lower value 0.989 | S. cerevisiae deletion strains, strain wtn01, stronger effect = lower value 0.979 | S. cerevisiae strains, strain wild type, stronger effect = lower value 0.995
